Most compounds without a hit are left out; they make up all but 6.2% or so of the library.
SUMO Mot1 rescue = blocks SUMOylation pathway, rescuing yeast Mot1-301 growth | S. cerevisiae Mot1-301 growth rescue, ATP luminescence, 38.5C; percent above DMSO median, 100 means doubled | growth rescue, % at 18.8 µM | hit rate 1% among 320,000 | AID 2716;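 active = every valid replicate shows activation above 250% relative to neutral control wells; inactive = the rest, any valid replicate at or below 250%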;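 note: OY570 slx delta 5 strain wells were the positive control but not used for scaling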
AHR activator = activators of human aryl hydrocarbon receptor | hit rate 2.5% among 320,000 | AHR-responsive luciferase reporter cells, luminescence | activation, % at 5 µM | P35869; in the data active = activation above about 47%;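 note: 0% = vehicle wells and 100% = reference agonist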
Target sequence (P35869 whole entry, looked up): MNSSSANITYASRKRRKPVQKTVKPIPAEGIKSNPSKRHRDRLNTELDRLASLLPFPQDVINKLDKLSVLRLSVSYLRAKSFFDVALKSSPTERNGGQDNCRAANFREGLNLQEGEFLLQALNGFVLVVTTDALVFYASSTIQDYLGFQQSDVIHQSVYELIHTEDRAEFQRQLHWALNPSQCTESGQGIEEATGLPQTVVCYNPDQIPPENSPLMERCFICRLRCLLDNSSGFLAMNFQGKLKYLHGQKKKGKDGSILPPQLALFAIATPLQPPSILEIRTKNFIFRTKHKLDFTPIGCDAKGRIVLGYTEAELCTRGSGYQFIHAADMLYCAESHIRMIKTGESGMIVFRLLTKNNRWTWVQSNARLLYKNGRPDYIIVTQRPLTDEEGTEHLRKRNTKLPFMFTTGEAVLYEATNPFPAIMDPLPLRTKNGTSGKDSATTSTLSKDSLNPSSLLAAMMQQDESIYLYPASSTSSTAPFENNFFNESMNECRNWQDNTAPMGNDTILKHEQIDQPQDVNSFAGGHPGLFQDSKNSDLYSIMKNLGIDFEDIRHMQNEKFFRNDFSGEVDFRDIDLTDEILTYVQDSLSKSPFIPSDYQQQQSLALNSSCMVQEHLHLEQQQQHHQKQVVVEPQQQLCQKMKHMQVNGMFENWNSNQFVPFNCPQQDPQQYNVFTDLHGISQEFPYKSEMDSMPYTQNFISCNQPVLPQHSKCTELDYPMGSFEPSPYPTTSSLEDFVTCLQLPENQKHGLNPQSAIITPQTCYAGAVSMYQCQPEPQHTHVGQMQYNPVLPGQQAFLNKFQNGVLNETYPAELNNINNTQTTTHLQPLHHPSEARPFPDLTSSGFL
H9c2 protect = myocardial damage modulation in H9c2 cells; H9c2 cardiomyocytes, H2O2 injury protection, ATPLite, 2 h; protection from H2O2 cell death, % at 20 µM; hit rate 0.63% among 360,000; AID 588492;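 active = compounds giving at least 50% protection of heart cells from peroxide-induced death in the single-dose screen, raw or plate-pattern-corrected value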;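 note: 0% = DMSO wells with peroxide and 100% = DMSO wells without peroxide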
NR3A LBD binder = modulates the human NR3A ligand-binding domain | NR3A LBD differential scanning fluorimetry, Tm shift; 0% = protein alone, 100% = glycine-bound protein | Tm shift relative to glycine control, % at 25 µM | hit rate 2.5% among 340,000;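 active = melting temperature shift of at least 10% of the positive control shift, at one fixed dose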
NTR1 ag = NTR1 (human) agonism | hit rate 0.17% among 330,000 | activation, % at 20 µM | NTR1-U2OS beta-arrestin-GFP spot imaging, agonist mode;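 active = activation at or above 40% of the spot to cytoplasm intensity ratio, with at least 20 cells analyzed; inconclusive = wells under 20 cells, flagged as cytotoxic or low count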;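 note: 0% = DMSO without peptide and 100% = 100 nM NTR1 peptide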
AI-2 QS modul = modulators of Vibrio harveyi AI-2 quorum sensing system. Vibrio harveyi JMH597 AI-2 luminescence/OD600 ratio, 9 h; hits give low values; strain lacks LuxN and CqsS sensors; 0 = neutral-control median. activity change, % at 7.5 µM. hit rate 0.4% among 300,000; in the data active = activity change below about -75%, passing the limit was not always enough; inconclusive = no clear call, values can overlap the other calls;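 note: luminescence divided by OD600 gain over 9 h not by final OD600 alone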
An asterisk follows results filed as active; ? = inconclusive; . = no result given.

SMILES | SUMO Mot1 rescue | AHR activator | H9c2 protect | NR3A LBD binder | NTR1 ag | AI-2 QS modul
Cc1ccc(C(=O)N2CCN(c3nc4ccccc4n3C)CC2)cc1 | 24.4 | -1.9 | 3.9 | -0.5 | 0.1 | 15.3
Cc1ccc([C@@H]2CC(=O)[C@@H]3CN(S(=O)(=O)c4ccc(C)cc4)[C@H](c4ccccc4)C[C@@H]3N2S(=O)(=O)c2ccc(Cl)cc2)cc1 | . | . | -0.5 | . | . | .
COCCn1c(C(C)C)nc2oc3ccccc3c(=O)c2c1=O | -6.5 | 3.4 | 5.6 | -3.4 | -3.0 | 20.7
O=C(Nc1ccc(C(=O)Nc2ccccc2Cl)cc1)c1cccnc1 | -15.0 | . | 13.0 | 5.2 | -0.8 | 22.7
O=C(N/N=C/c1ccc([N+](=O)[O-])o1)c1cn(-c2ccccc2)nc1-c1ccc(Cl)cc1 | -2.6 | 9.0 | 4.9 | 33.6* | 17.2 | 13.4
CC(C)CCOc1ccc(C(=O)NN2C(=O)NC3(CCCCC3)C2=O)cc1 | -5.0 | -1.4 | -12.3 | 1.0 | 1.2 | 22.6
O=C(/C=C/c1ccc(-c2ccccc2[N+](=O)[O-])o1)c1ccc(Br)cc1 | 2.2 | 18.1 | -7.6 | 3.5 | 2.7 | -5.9
C=CCc1cccc(CNc2cnc3ccccc3c2)c1O | 112.1 | 7.0 | -16.9 | -12.6 | 12.1 | -77.3*
CCOC(=O)c1cccc(NC(=O)Cn2cc3c(n2)CCC(C)C3)c1 (stereo not given) | 54.5 | 4.7 | -10.7 | 3.2 | -0.2 | -76.7*
O=C(Cn1c(/C=C/c2ccccc2)nc2ccccc21)Nc1ccc(F)cc1 | -17.2 | 12.7 | -8.7 | 14.4* | 3.2 | 4.8
CCN1CCN(C(=O)c2cc3cc(Cl)ccc3[nH]2)CC1 | 155.0 | 32.2 | 13.4 | -4.5 | 0.9 | -76.8*
COc1ccc(CN2CCc3c([nH]c4ccccc34)C2)c(OC)c1C | 249.5 | 22.0 | -9.2 | 1.6 | 1.9 | .
C=CCn1nc(C(=O)N2CCOCC2)cc1-c1sc(NC(=O)c2ccccc2)nc1C | . | . | -26.0 | . | . | .
Cc1cccc(NC(=O)c2ccc(NS(=O)(=O)c3c(C)noc3C)cc2)c1 | -10.1 | 13.2 | -5.5 | 28.9* | -4.0 | 12.6
O=C(/C=C/c1ccc(Cl)cc1)NC(=S)Nc1ccc(NC(=O)c2ccco2)cc1 | 18.5 | -2.6 | -7.4 | 34.5* | . | 14.7
COc1cc(/C=N\Nc2ccc([N+](=O)[O-])cc2)ccc1OCC(=O)Nc1ccc(C)c(C)c1 | . | . | 0.2 | 16.5* | . | 11.9
COc1cc(/C=C2\SC(=S)N(CCC(=O)Nc3cccc(O)c3)C2=O)cc(OC)c1OC | -16.4 | -0.6 | 67.1* | 8.0 | 15.2 | 16.5
Cc1nc(C(F)(F)F)nc(Nc2ccc(Br)cc2)c1C#N | -14.4 | 51.4* | 6.2 | 1.8 | 1.2 | 15.1
CCOc1ccccc1NC(=O)Nc1cccc(S(N)(=O)=O)c1 | -5.6 | 48.5* | 2.8 | 1.1 | -0.4 | 9.0
COc1ccc(CCN2C(=O)CS/C2=N\NC(=O)c2ccc(C(C)(C)C)cc2)cc1OC | 6.0 | 43.1 | -2.0 | -1.1 | 4.4 | 6.1
C/C(=N/NC(=O)c1ccc(Br)o1)c1ccncc1 | 3.9 | 50.0* | -5.6 | 0.3 | -0.4 | 11.6
CCCCN(C(=O)c1cc(S(=O)(=O)N2CCOCC2)ccc1N1CCOCC1)c1ccccc1 | . | . | 1.1 | . | . | .
O=C(N/C(=C/c1cccnc1)C(=O)N1CCCCCC1)c1cccc(Br)c1 | -4.1 | 48.5* | 6.0 | 1.0 | 0.3 | 17.6
Cc1cccc(NC(=O)c2cc(N3CCOCC3)nc3ccccc23)c1 | -11.4 | 21.5 | 6.3 | -1.4 | -0.8 | -4.2
COc1ccc(Cl)cc1-c1nc(-c2ccc(NC(=O)c3ccncc3)cc2)no1 | -4.5 | 5.6 | 11.9 | 26.0* | 4.9 | 18.6
SMILES | SUMO Mot1 rescue | AHR activator | H9c2 protect | NR3A LBD binder | NTR1 ag | AI-2 QS modul
O=C(NNC(=O)c1ccncc1)Nc1ccc(Br)cc1 | . | . | -2.9 | 13.8* | . | .
CCCN(C(=O)c1cn(C)c(=O)c2ccccc12)c1ccccc1C | 105.8 | 2.6 | 0.1 | -1.8 | -0.7 | 12.1
Cc1cc(C)n2nc(C)c(-c3ccc(Cl)cc3)c2n1 | -16.0 | 6.5 | -4.9 | 0.7 | 4.5 | 14.7
O=C(CC1Nc2ccccc2NC1=O)NCCc1ccccc1 (stereo not given) | -2.7 | 48.7* | 2.3 | -0.3 | 1.7 | 34.5
COc1cc(C(=O)NC(CCSC)C(=O)Nc2ccc(N3CCOCC3)cc2)cc(OC)c1OC (stereo not given) | . | . | -0.2 | . | . | .
COc1ccc(CCNc2ncccc2C#N)cc1OC | -25.7 | 17.8 | -3.0 | -1.6 | 0.8 | 73.1
Cc1cccc(CCNS(=O)(=O)c2ccc3c(c2)NC(=O)C(C)S3)c1 (stereo not given) | -4.7 | -0.9 | -10.9 | -3.4 | 4.2 | 16.9
COc1ccc2nc3oc(C(=O)Nc4ccc(OC)c(OC)c4)cc3cc2c1 | -9.6 | -5.9 | -2.5 | 17.5* | 0.6 | 9.6
COc1ccc(S(=O)(=O)N(CCCN2CCCC2=O)Cc2cc3cc(C)c(C)cc3[nH]c2=O)cc1 | . | . | 46.8* | -1.9 | . | 30.5
CCCn1c(=O)c2[nH]c(-c3ccc(OCC(=O)Nc4ccc(C#N)cc4)cc3)nc2n(CCC)c1=O | 0.0 | 0.5 | 94.5* | -0.9 | 2.0 | .
CCN(CC(=O)Nc1c(C(=O)OC)[nH]c2ccc(Cl)cc12)c1ccc2c(c1)OCO2 | . | 12.8 | 17.5 | 1.3 | 6.9 | 9.0
C/C(=N\N=C\c1ccccc1F)c1nnn(-c2nonc2N)c1C | -1.4 | 3.7 | -5.0 | 24.9* | 3.3 | 14.4
C/C(=N\NC(=O)c1c(Cl)cnn1C)c1ccc(NC(=O)c2ccc(Br)o2)cc1 | 0.0 | . | 26.4 | 14.2* | 10.3 | 14.6
COc1ccc(NC(=S)Nc2ccc(OC)cc2OC)c(OC)c1 | -4.8 | 7.4 | 2.0 | 0.0 | -0.4 | 7.4
COc1cccc(OC)c1C(=O)Nc1nnc(-c2ccc(F)cc2)s1 | -12.9 | 73.6* | 9.5 | 0.9 | 0.3 | 21.6
CN(C)CCNC(=O)Cn1c(=O)c2cccn2c2ccc(F)cc21 | -15.3 | . | 0.5 | 2.1 | -1.3 | 34.8
COc1ccc(-c2nnc(SCC(=O)N3CCCC3=O)n2N)cc1OC | -3.4 | 1.7 | 5.9 | 18.8* | 0.1 | .
CC(C)C[C@H]1CN=C(Nc2ccccc2)N1CC1CCCC1 | -25.3 | 4.1 | -10.3 | -3.6 | -1.7 | 3.7
Cc1c(C(=O)Nc2ccccc2)cn2c(nc3ccccc32)c1C#N | 129.0 | 14.9 | -3.4 | -0.6 | 2.2 | 0.8
O=c1nc(N/N=C/c2c[nH]c3ccccc23)cn[nH]1 | 111.1 | 31.6 | -6.4 | -1.4 | -1.4 | 14.6
Cc1ccccc1CN1CCN(c2nc3ccccc3s2)CC1 | 35.9 | 1.8 | -13.8 | 0.9 | 5.5 | 10.0
Nc1nc(-c2c[nH]c3ccccc23)cs1 | -7.3 | 57.8* | 49.3* | -2.8 | -0.9 | 4.2
CC1=C(C(=O)Nc2cccc(C(=O)NCc3ccccc3C)c2)SCCO1 | -4.1 | 10.0 | -4.6 | 0.1 | 0.1 | 9.0

Source: PubChem BioAssay (several laboratories)
